From PubChem BioAssay (NCI)
About 79,000 compounds went through this panel and 15% of them were active in at least one assay; those are over-represented in the sample as a whole. Calls of active or inactive are those of the source. Rule as the data show it: active = growth inhibition above about 70%; inactive = the rest.

Assays:
[1] = NCI Yeast Anticancer Drug Screen. Data for the rad52 strain (AID 147);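 also: 0% = growth of vehicle-treated control cultures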; conditions: S. cerevisiae rad52 mutant growth inhibition, hits give high values
Method in brief: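 Read-out: growth inhibition versus vehicle-treated controls. Cells were a DNA repair-deficient yeast strain treated with compounds.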

[2] = NCI Yeast Anticancer Drug Screen. Data for the wt1 strain (AID 149);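 also: 0% = growth of vehicle-treated wt1 cultures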; conditions: S. cerevisiae wt1 strain (SPY 50644) growth inhibition, hits give high values
Method in brief: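 Vehicle-normalised growth inhibition; strain wt1; compound exposure.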

[3] = NCI Yeast Anticancer Drug Screen. Data for the rad50EPP+ strain (AID 151);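 also: 0% = growth of vehicle-treated control cultures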; conditions: S. cerevisiae rad50 mutant strain, hits give high values
Method in brief: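 Growth inhibition read against vehicle controls in rad50EPP+ yeast, a strain altered in DNA damage repair, after compound exposure.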

[4] = NCI Yeast Anticancer Drug Screen. Data for the mgt1 strain (AID 153); conditions: S. cerevisiae mgt1 mutant growth inhibition, hits give high values
Method in brief: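 mgt1 yeast grown with test compound; read-out is growth inhibition versus vehicle-treated cultures.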

[5] = NCI Yeast Anticancer Drug Screen. Data for the rad50 strain (AID 155);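 also: 0% = growth of vehicle-only cultures of the same strain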; conditions: S. cerevisiae rad50 strain growth inhibition, hits give high values
Method in brief: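 A DNA repair-deficient yeast mutant serves as the test organism; compound-induced growth inhibition is calculated against vehicle-treated cells.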

[6] = NCI Yeast Anticancer Drug Screen. Data for the mec2-1 strain (AID 157); conditions: S. cerevisiae mec2-1 strain, hits give high values
Method in brief: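 Yeast mec2-1 mutant treated with compound. Readout: growth inhibition vs vehicle controls.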

[7] = NCI Yeast Anticancer Drug Screen. Data for the rad14 strain (AID 159);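 also: 0% = growth of vehicle-treated control cultures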; conditions: S. cerevisiae rad14 strain growth inhibition, hits give high values
Method in brief: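 Vehicle-treated cultures served as the baseline for growth inhibition of a DNA repair-mutant yeast strain exposed to each compound.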

[8] = NCI Yeast Anticancer Drug Screen. Data for the sgs1 mgt1 strain (AID 161);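 also: 0% = growth of cultures given vehicle only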; conditions: S. cerevisiae sgs1 mgt1 strain, hits give high values
Method in brief: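 Test agents were incubated with a DNA-repair-mutant yeast strain. Growth was then read and compared against vehicle-treated controls.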

[9] = NCI Yeast Anticancer Drug Screen. Data for the CLN2oe strain (AID 163);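 also: 0% = growth of vehicle-only control cultures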; conditions: S. cerevisiae CLN2oe strain, hits give high values
Method in brief: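 Read-out: yeast growth inhibition, expressed relative to vehicle-only controls. The strain bears an engineered cell-cycle alteration.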

[10] = NCI Yeast Anticancer Drug Screen. Data for the cln2 rad14 strain (AID 165);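 also: 0% = growth equal to vehicle treated cultures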; conditions: S. cerevisiae cln2 rad14 strain, hits give high values
Method in brief: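 cln2 rad14 yeast strain; compound exposure; growth inhibition read vs vehicle controls.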

[11] = NCI Yeast Anticancer Drug Screen. Data for the bub3 strain (AID 167); conditions: S. cerevisiae bub3 mutant strain, hits give high values
Method in brief: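 Inhibition values come from growth of compound-treated mutant yeast normalised to vehicle-treated controls.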

[12] = NCI Yeast Anticancer Drug Screen. Data for the wt2 strain (AID 169);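 also: 0% = growth of vehicle-treated yeast cultures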; conditions: S. cerevisiae wt2 strain growth inhibition, hits give high values
Method in brief: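 Read-out: growth inhibition versus vehicle-treated control cultures after compound exposure of the yeast strain.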

[13] = NCI Yeast Anticancer Drug Screen. Data for the mlh1 strain (AID 171);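 also: 0% = growth of vehicle-treated control cultures of the same strain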; conditions: S. cerevisiae mlh1 strain growth inhibition, hits give high values
Method in brief: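 Read-out: growth inhibition versus vehicle controls. Strain: engineered yeast with a defined DNA repair or cell cycle defect, compound-treated.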

[14] = NCI Yeast Anticancer Drug Screen. Data for the mlh1 rad18 strain (AID 175); conditions: S. cerevisiae mlh1 rad18 strain growth inhibition, hits give high values
Method in brief: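 Yeast w/ defined DNA-repair lesions; compound exposure; growth vs vehicle controls → % inhibition.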

[15] = NCI Yeast Anticancer Drug Screen. Data for the rad18 strain (AID 177); conditions: S. cerevisiae rad18 mutant growth inhibition, hits give high values
Method in brief: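 Readout: growth inhibition vs vehicle controls. Cells: genetically altered yeast strain, DNA repair defect.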

[16] = NCI Yeast Anticancer Drug Screen. Data for the sgs1 strain (AID 173);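 also: 0% = growth of vehicle-only control cultures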; conditions: S. cerevisiae sgs1 mutant, hits give high values
Method in brief: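 Read-out: yeast growth inhibition relative to vehicle controls, following compound exposure of a strain with a defined DNA repair/cell cycle alteration.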

[17] = at 5.0 µM (retest, dose inferred, filed as 0.5)
[18] = at 50.0 µM (retest, dose inferred, filed as 5.0)

Measured: growth inhibition

Nc1n[n+]([O-])c2ccc(Cl)cc2[n+]1[O-]
active: [1]; at 3.7 µM 80% | [1]; at 11.0 µM 91% | [1]; at 33.0 µM 94% | [1]; at 100.0 µM 96% | [2]; at 100.0 µM 84% | [3]; at 3.7 µM 77% | [3]; at 11.0 µM 88% | [3]; at 33.0 µM 91% | [3]; at 100.0 µM 94% | [4]; at 33.0 µM 80% | [4]; at 100.0 µM 95% | [5]; at 3.7 µM 79% | [5]; at 11.0 µM 88% | [5]; at 33.0 µM 92% | [5]; [18] 95% | [5]; at 50.0 µM 96.8% | [5]; at 100.0 µM 94% | [6]; at 33.0 µM 83% | [6]; [18] 91% | [6]; at 50.0 µM 78% | [6]; at 100.0 µM 93% | [7]; at 11.0 µM 71% | [7]; at 33.0 µM 89% | [7]; at 100.0 µM 96% | [8]; [18] 91% | [8]; at 50.0 µM 93.2% | [9]; at 33.0 µM 84% | [9]; at 100.0 µM 95% | [10]; [18] 93% | [10]; at 50.0 µM 76.7% | [11]; at 33.0 µM 81% | [11]; [18] 93% | [11]; at 50.0 µM 82.8% | [11]; at 100.0 µM 90% | [12]; at 33.0 µM 85% | [12]; at 100.0 µM 95% | [13]; at 11.0 µM 70% | [13]; at 33.0 µM 93% | [13]; at 100.0 µM 96% | [14]; [18] 97% | [14]; at 50.0 µM 94.7% | [15]; at 3.7 µM 87% | [15]; at 11.0 µM 93% | [15]; at 33.0 µM 95% | [15]; at 100.0 µM 95%
inactive: [1]; at 1.2 µM 49% | [2]; at 1.2 µM 8% | [2]; at 3.7 µM 13% | [2]; at 11.0 µM 31% | [2]; at 33.0 µM 62% | [3]; at 1.2 µM 53% | [4]; at 1.2 µM 1% | [4]; at 3.7 µM 27% | [4]; at 11.0 µM 36% | [5]; at 1.2 µM 60% | [5]; [17] 65% | [6]; at 1.2 µM 9% | [6]; at 3.7 µM 22% | [6]; [17] 15% | [6]; at 11.0 µM 57% | [7]; at 1.2 µM 12% | [7]; at 3.7 µM 32% | [8]; [17] 48% | [9]; at 1.2 µM 6% | [9]; at 3.7 µM 32% | [9]; at 11.0 µM 55% | [10]; [17] 19% | [11]; at 1.2 µM 0% | [11]; at 3.7 µM 15% | [11]; [17] 24% | [11]; at 11.0 µM 44% | [12]; at 1.2 µM 8% | [12]; at 3.7 µM 30% | [12]; at 11.0 µM 57% | [13]; at 1.2 µM 15% | [13]; at 3.7 µM 38% | [14]; [17] 50% | [15]; at 1.2 µM 66%

O=C1C(Br)=C(c2ccccc2)O/C1=C/C(=O)c1ccc(Br)cc1
inactive: [1]; at 1.2 µM 2% | [1]; at 3.7 µM 6% | [1]; at 11.0 µM 12% | [1]; at 33.0 µM 26% | [2]; at 1.2 µM 3% | [2]; at 3.7 µM 5% | [2]; at 11.0 µM 10% | [2]; at 33.0 µM 16% | [2]; at 100.0 µM 44% | [3]; at 1.2 µM 9% | [3]; at 3.7 µM 22% | [3]; at 11.0 µM 59% | [4]; at 1.2 µM 2% | [4]; at 3.7 µM 5% | [4]; at 11.0 µM 10% | [4]; at 33.0 µM 36% | [5]; at 1.2 µM 4% | [5]; at 3.7 µM 5% | [5]; [17] -21% | [5]; at 11.0 µM 11% | [5]; at 33.0 µM 18% | [5]; [18] 34% | [5]; at 50.0 µM 24.2% | [5]; at 100.0 µM 49% | [6]; at 1.2 µM -1% | [6]; at 3.7 µM 5% | [6]; [17] -6% | [6]; at 11.0 µM 8% | [6]; at 33.0 µM 20% | [6]; [18] 25% | [6]; at 50.0 µM 21.1% | [7]; at 1.2 µM 3% | [7]; at 3.7 µM 6% | [7]; at 11.0 µM 13% | [7]; at 33.0 µM 28% | [8]; [17] -7% | [8]; [18] 39% | [8]; at 50.0 µM 53.9% | [9]; at 1.2 µM 1% | [9]; at 3.7 µM 1% | [9]; at 11.0 µM 4% | [9]; at 33.0 µM 9% | [9]; at 100.0 µM 18% | [10]; [17] -13% | [10]; [18] 12% | [10]; at 50.0 µM 29.7% | [11]; at 1.2 µM -2% | [11]; at 3.7 µM -2% | [11]; [17] -16% | [11]; at 11.0 µM -1% | [11]; at 33.0 µM 6% | [11]; [18] 21% | [11]; at 50.0 µM 15.4% | [12]; at 1.2 µM 1% | [12]; at 3.7 µM 3% | [12]; at 11.0 µM 7% | [12]; at 33.0 µM 31% | [12]; at 100.0 µM 69% | [16]; at 1.2 µM 1% | [16]; at 3.7 µM 5% | [16]; at 11.0 µM 15% | [16]; at 33.0 µM 37% | [14]; [17] -16% | [14]; [18] 62% | [14]; at 50.0 µM 52.6% | [15]; at 1.2 µM 2% | [15]; at 3.7 µM 3% | [15]; at 11.0 µM 13% | [15]; at 33.0 µM 25%
active: [1]; at 100.0 µM 75% | [3]; at 33.0 µM 84% | [3]; at 100.0 µM 86% | [4]; at 100.0 µM 88% | [6]; at 100.0 µM 92% | [7]; at 100.0 µM 96% | [11]; at 100.0 µM 84% | [16]; at 100.0 µM 94% | [15]; at 100.0 µM 79%
